Results from PubChem BioAssay (NCI).
Several values for one entry are separate records, joined by “and”; a condition that tells them apart may be missing. Identical values can stand only once. This is part of a sample that, as a whole, favours compounds with a hit. Of some 83,000 tested, about 20% had one in any assay.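 A percent growth of 40 corresponds to 60% growth inhibition; 0 means no net growth; -100 means all cells died. Active threshold: below 10.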 Activity calls are given as the source filed them.

The compounds below were run on SNB-19 CNS (assay: NCI-60 one-dose screen, 48 h (100 = growth as untreated, 0 = no growth, -100 = all killed)). Settings: 2.5 µM.
Procedure: Growth inhibition of the SNB-19 human tumor cell line is measured as a screen for anti-cancer activity. Cells are grown in 96 well plates and exposed to the test compound for 48 hours. Compounds are tested at a single concentration, which is 10^-5 M for most compounds. The reported endpoint is percent growth (GI% or GIPRCNT), where numbers from 0 - 100% represent growth inhibition, and numbers from -100% - 0 represent cell death. For example, a value of 40 represents 60% growth inhibition. A value of 0 means no net growth occurred over the course of the experiment. A value of -40 indicates 40% of cells at the beginning of the experiment died by the end of the experiment. A value of -100 means all cells are dead at the end of the experiment.
NCI-60 Human Tumor Cell Lines Screen was performed using the standard one-dose NCI protocol, which is described in more detail at https://dtp.cancer.gov/discovery_development/nci-60/default.htm.
Compounds with GIPRCNT values below 10 were considered active. Activity score was based on GIPRCNT using the following formula: […]
Score is 0 for GIPRCNT values of 100 or above, 50 for GIPRCNT values of 0, and 100 for GIPRCNT values of -100.
`COc1cc(NS(C)(=O)=O)ccc1Nc1c2ccccc2nc2ccccc12` was tested, and the growth was 14.5% (inactive).

Same assay, conditions: 10 µM
For `CN(C)C(=O)c1ccc(SC(=S)NCc2ccccc2)cc1`, the growth was 109% (inactive).
In the case of `COc1cc(NS(C)(=O)=O)ccc1Nc1c2ccccc2nc2ccccc12`, the growth is reported as -26% (active) and 28.9% (inactive) and 35.6% (inactive).

Same assay, conditions: 10 µM unless noted
For `Nc1ncnc2c1ncn2C1OC(CO)C(O)C1O` (stereo not given), the growth was 106% (inactive) and 67.8% (inactive) and 100% (inactive).
`CCN1/C(=C\c2cc[n+](CC)c3ccccc23)C=Cc2ccccc21` was tested, and the growth was 17.1% (inactive).
In the case of `CN(C)c1ccc(C(=C2C=CC(=[N+](C)C)C=C2)c2ccc(N(C)C)cc2)cc1` (tested in a mixture with another compound), the growth is reported as -99.1% (active).
`Cc1c2ccccc2c(C)c2c1ccc1ccccc12` was tested, and the growth was 103% (inactive).
`O=C(Oc1cccc2cccnc12)c1ccccc1` was tested, and the growth was 93.7% (inactive) and 108% (inactive).
With `Oc1c(Br)cc(Cl)cc1C(c1cc(Cl)cc(Br)c1O)C(Cl)(Cl)Cl` the growth was 24.7% (inactive).
In the case of `S=C(N/N=C/c1ccccn1)Nc1ccccn1`, the growth is reported as 50.5% (inactive).
In the case of `COc1ccc(N=N/N=c2\sc3cc(OC)ccc3n2C)cc1`, the growth is reported as 98% (inactive).
For `O=C1N[C@H]2[C@H](CS[C@H]2CCCCC(=O)N(CCP(c2ccccc2)c2ccccc2)CCP(c2ccccc2)c2ccccc2)N1`, the growth was 75.7% (inactive).
In the case of `Oc1c(Cl)cc(Cl)c2cccnc12`, the growth is reported as 57.4% (inactive) and 38.9% (inactive).
For `CC1OC(OC2C(OC3CCC4(C)C(CCC5(C)C4CC=C4C6CC(C)(C)CCC6(CO)C(O)CC45C)C3(C)C)OC(C(=O)O)C(OC3OC(COC4OC(CO)C(O)C(O)C4O)C(O)C(O)C3O)C2O)C(O)C(O)C1O` (stereo not given), the growth was -87.6% (active).
For `CCCCCCCCCCCCCCNCc1ccccc1`, the growth was 85.6% (inactive).
In the case of `O=C(Nc1ccccc1)Oc1c(Cl)c(Cl)c(Cl)c(Cl)c1Cl`, the growth is reported as 93.5% (inactive) and 100% (inactive).
With `O=C(/C=C/C=C/c1ccccc1)c1ccco1` the growth was 92.5% (inactive).
With `CC1(C)CC([P+](c2ccccc2)(c2ccccc2)c2ccccc2)=NN1` the growth was 44.5% (inactive).
In the case of `COC(=O)Nc1nc2ccc(C(=O)c3ccccc3)cc2[nH]1`, the growth is reported as 33.6% (inactive) and 14.3% (inactive) and 33.1% (inactive).
`CC(=Nc1ccc(N(C)C)cc1)c1ccccc1` was tested, and the growth was 45% (inactive).
For `CC1OC2CC(=O)OC2C2=C1C(=O)c1c(O)cccc1C2=O` (stereo not given), the growth was 15.9% (inactive).
With `CCOc1ccc(-c2nc3ccc(-c4nc5ccc(N6CCN(C)CC6)cc5[nH]4)cc3[nH]2)cc1` the growth was -96.2% (active).
In the case of `CC(=O)Nc1cccc2cc(O)ccc12`, the growth is reported as 106% (inactive) and 94.8% (inactive).
In the case of `CCCCCCCCCCCCCCCC[N+](C)(CCO)Cc1cnc[nH]1` (stereo not given), the growth is reported as -98.8% (active).
In the case of `NC(=O)/C=C/C(=O)c1c(Cl)cccc1Cl`, the growth is reported as 9.41% (active).
In the case of `CCOC(=O)/C=C/c1ccc([N+](=O)[O-])o1`, the growth is reported as 97.2% (inactive).
In the case of `Cn1c2c(c3ccccc31)CCN1C[C@@H]3CCCC[C@H]3C[C@@H]21`, the growth is reported as 18.3% (inactive).
In the case of `CC(C)c1ccc2nc3ccc(C(=O)NCCN4CCN(c5ccccc5)CC4)cn3c(=O)c2c1`, the growth is reported as 78.8% (inactive).
In the case of `CCCCCC(CCCCC)C(=O)O`, the growth is reported as 103% (inactive).
`COc1cc(/C=C(/C)C[N+](=O)[O-])ccc1O` was tested, and the growth was 97.8% (inactive).
In the case of `N[C@H](C(=O)O)[C@@H]1CC(Cl)=NO1`, the growth is reported as 30.6% [20 µM] (inactive).
For `Oc1c(Br)c(Br)c(O)c(Br)c1Br`, the growth was 106% (inactive).
With `C/C=C1\SC(=S)NC1=O` the growth was 102% (inactive).
For `CCOC(=O)/C(=C\c1ccc(-c2ccccc2)cc1)C(C)=O`, the growth was 99.9% (inactive).
`O=C(/C=C/c1cccc(Cl)c1)c1ccccc1` was tested, and the growth was 89.3% (inactive) and 76.4% (inactive).
In the case of `OC(CNc1ccnc2cc(Cl)ccc12)CNc1ccnc2cc(Cl)ccc12`, the growth is reported as 41.3% (inactive).
For `COC(=O)[C@@]12OC[C@]34[C@H]([C@@H](O)[C@@H]1O)[C@@]1(C)[C@H](O)C(=O)C=C(C)[C@@H]1C[C@H]3OC(=O)C(OC(C)=O)[C@@H]24` (stereo not given in full), the growth was -18.8% (active).
With `O=C(/C=C\c1ccccc1)N1c2ccccc2CC1c1c[nH]c2ccccc12` (stereo not given) the growth was 85.8% (inactive).
In the case of `O=C(Nc1ccc(F)cc1)ON=C1CCCCC1`, the growth is reported as 94% [100 µM] (inactive).

Same assay, conditions: 100 µM
With `CN(C)C(=O)c1ccc(SC(=S)NCc2ccccc2)cc1` the growth was -0.973% (active).
